# Test results: PubChem BioAssay (NCATS)
# Results filed as inconclusive are left out. A number with no mark means an inactive call. Calls come from the whole dose curve; as a rule, active = well fitted cell-killing curve with a large enough effect; inconclusive = small, poorly fitted or top-dose-only effect, or effect the other way; inactive = flat fitted curve, though single readings scatter. *1 amine or outer side, *2 acyl side, *3 side chain or, on linkers, in order; H or OH if unused. Where a SMILES comes first, the peptide text is derived from it. [ ]: non-standard residue; d: D form. The star is where a group is joined. ξ: configuration not given here. X9 = CCC(C)(N*)C(=O)C1CC[C@@H](C(=O)N[C@@H](Cc2ccccc2)C(=O)NCC(=O)O)N1; X8 = O=C([C@@H]1CC(O)CN1[*:1])[*:2]; aIle = CC[C@@H](C)[C@H](N)C(=O)O; Thr(3ξ) = CC(O)[C@H](N)C(=O)O; ξIva = CCC(C)(N)C(=O)O; Aib = CC(C)(N)C(=O)O
# Tested on: SKOV3
# Test: Primary qHTS to identify gynecologic anti-cancer compounds using libraries of approved drugs and bioactive compounds (AID 1345084); note: nearly all actives have a fitted effect of over 55% in size
# Conditions: Gynecologic cancer cell panel viability, ATPlite luminescence, 48 h; series mostly up to 57.5 µM; activity change, negative = cytotoxicity: at the top concentration
# Outline: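 Cytotoxicity screen measuring ATP content by luciferase luminescence. Each compound is applied at five concentrations for 48 h at 37 C with 5% CO2.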
# % is set by controls: 0 for no effect and ±100 for the full control effect.
row,SMILES,"activity change, negative = cytotoxicity"
1,CCC1(O)CC2c3cc(OC)c(OC)cc3CCN2CC1CC(C)C (stereo not given),17.4%
2,CC1=CC(=O)CC(C)(C)C1CO[C@@H]1O[C@H](CO)[C@@H](O)[C@H](O)[C@H]1O (stereo not given in full),29.2% [at 38.5 µM]
3,C=C1CCC2(OC1)OC1CC3C4CC=C5CC(O)CC(O[C@@H]6OC[C@H](OC(=O)C(O)C(C)CC)[C@H](O)[C@H]6O[C@@H]6O[C@@H](C)[C@H](O)[C@@H](O)[C@H]6O)C5(C)C4CCC3(C)C1C2C (stereo not given in full),6.52% [at 11.6 µM]
4,CC(O)C/C=C/C=C/C(=O)OC1C=C2COC(=O)C2(O)C2(C)CCCC(C)(C)C12 (stereo not given),-11.7% [at 38.5 µM]
5,N[C@@H](CC(=O)Nc1ccc(Oc2cc(F)c(F)cc2Br)cc1)C(=O)O,12.2%
6,COc1ccc(CC(=O)NCc2ccccc2-c2ccccc2C(=O)NCCc2cccnc2)cc1,-3.04%
7,CC1OC(OC2C(OC(=O)[C@]34CCC(C)(C)C[C@H]3C3=CCC5[C@@]6(C)CC[C@H](OC7OC(C(=O)O)C(O)C(O)C7O)C(C)(C)C6CC[C@@]5(C)[C@]3(C)CC4O)OC(CO)C2O)C(O)C(O)C1OC1OCC(O)C(O)C1O (stereo not given in full),-0.208% [at 11.6 µM]
8,C=C1CC/C=C(/CO)C(=O)C[C@@H]2[C@@H]1C[C@@]2(C)COC(C)=O,0%
9,O=C(OC[C@H]1O[C@H](O[C@]2(CO)O[C@H](CO)[C@@H](O)[C@@H]2O)[C@H](O)[C@@H](O)[C@@H]1O)c1ccc(O)cc1,0% [at 25.3 µM]
10,C=CCC/C=C/C#CCCCCCCCC[C@H]1C(=O)O[C@H](C)[C@@H]1O,2.85% [at 38.5 µM]
11,COc1cc2c(cc1O)CC(O)(CO)C(CO)C2c1ccc(OC2OC(CO)C(O)C(O)C2O)c(OC)c1 (stereo not given),-4.4% [at 25.3 µM]
12,C=C1[C@H]2CCC3[C@]4(C)CCC[C@@](C)(C(=O)O)C4CC[C@]3(C2)[C@H]1OC(C)=O (stereo not given in full),16.8% [at 38.5 µM]
13,CC[C@@H](C)[C@H](NC(=O)C(C)(C)NC(=O)[C@H](CCC(N)=O)NC(=O)C(C)(CC)NC(=O)[C@H](Cc1c[nH]c2ccccc12)NC(C)=O)C(=O)N[C@H](C(=O)NC(C)(C)C(=O)N[C@@H](CC(C)C)C(=O)NC(C)(C)C(=O)N1CCC[C@H]1C(=O)N[C@@H](CCC(N)=O)C(=O)NC(C)(C)C(=O)N1CC(O)C[C@H]1C(=O)NC(C)(CC)C(=O)C1CC[C@@H](C(=O)N[C@@H](Cc2ccccc2)C(=O)NCC(=O)O)N1)C(C)O (stereo not given in full) (Ac-W[ξIva]Q[Aib][aIle][Thr(3ξ)][Aib]L[Aib]PQ[Aib][X8]-X9),-9.13% [at 6.55 µM]
14,OC[C@H]1O[C@@H](OCCc2ccccc2)[C@H](O[C@@H]2OC[C@@H](O)[C@H](O)[C@H]2O)[C@@H](O)[C@@H]1O,5.27% [at 25.3 µM]
15,CC1=CC23[C@H](C=C(C(=O)O)[C@@H]2COC(=O)[C@]3(O)CO)[C@@H]1C (stereo not given in full),31.9%
16,CC(C)(C)NS(=O)(=O)c1ccc(-c2ccc3[nH]nc(N)c3c2)cc1,4.33%
17,C[C@@H]1C[C@@H](O)[C@@]23CO[C@]2(CO)CCC[C@@H]3[C@@]12C[C@@H](c1ccoc1)OC2=O,-2.01% [at 38.5 µM]
18,COc1cccc(CN(C(=O)CC(C)(C)C)C2CC(C(=O)N3CCNCC3)N(Cc3ccc4c(c3)OCO4)C2)c1 (stereo not given),-3.63%
19,C=C1CC23CC1CCC2C12OC(=O)C(C)(C(O)CC1O)C2C3C(=O)O (stereo not given),8.77% [at 38.5 µM]
20,COc1ccc(C2C(C(=O)O)C(C(=O)O)C2c2ccc(OC)cc2O[C@@H]2O[C@H](CO)[C@@H](O)[C@H](O)[C@H]2O)c(O[C@@H]2O[C@H](CO)[C@@H](O)[C@H](O)[C@H]2O)c1 (stereo not given in full),-11% [at 25.3 µM]
21,CC1OC(OC2C(OC3C(O[C@H]4CC[C@@]5(C)C(CC[C@]6(C)C5C(=O)CC5=C7CC(C)(C)CC(O)[C@]7(C)CC[C@]56C)C4(C)C)OC(C(=O)O)C(O)C3O)OCC(O)C2O)C(O)C(O)C1O (stereo not given in full),29.3% [at 11.6 µM]
22,CN1CCN(c2nc(-c3ccc(C(=O)NC4(C(=O)NCC#N)CCCCC4)cc3)cs2)CC1,0%
23,C[C@H]1/C=C/C=C/C=C/C=C/C=C/[C@@H](O)[C@H](C(=O)O)[C@H](O)C[C@H](O)CCC[C@H](O)C[C@H](O)C[C@H](O)[C@@H](C)C(=O)O[C@@H]1C,14.6% [at 25.3 µM]
24,COc1cc(Nc2nc3c(s2)CCCC3c2ccccc2)ccc1-n1cnc(C)c1 (stereo not given),7.37% [at 11.6 µM]
25,CCCO[C@@H]1O[C@H](CO)[C@@H](O)[C@H](O)[C@H]1O[C@@H]1OC[C@@H](O)[C@H](O)[C@H]1O,-1.3% [at 38.5 µM]
